The results in this text go back to PubChem BioAssay (EPA / NIEHS).

Test [1] can be described thus: CCTE_Deisenroth_5AR_NBTE_donor: CCTE's 5alpha-reductase NanoBRET Target Engagement Assay […], Deisenroth Lab (AID 2284319). To be noted: actives raise or lower the signal. A digest of the protocol: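 HEK293T cells were reverse transfected with an SRD5A2-NanoLuc vector for 20 h, exposed to test chemical (8 points, 10 nM - 29.9 uM) for 3 h, then testosterone tracer for 2 h more. Donor luminescence (460 nm) was read; bidirectional fit versus DMSO.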
Background: BRET reads energy transfer from a luciferase to a nearby fluorophore.

Test [2] can be described thus: CCTE_Deisenroth_5AR_NBTE_acceptor: CCTE's 5alpha-reductase NanoBRET Target Engagement Assay - Autofluorescence Screen, Deisenroth Lab (AID 2284321).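 Further: compound fluorescence in the acceptor channel under 460 nm excitation flags autofluorescence artifacts.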 To be noted: actives raise or lower the signal. A digest of the protocol:
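Autofluorescence check: ToxCast chemicals, nominal 100 uM, excitation 460 nm, n=3 runs. Acceptor fluorescence endpoint, bidirectional fit relative to DMSO. Parent assay in HEK293T, 5 h post-dose.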

The next test deals with IYD (gene 389434). Briefly: CCTE_GLTED_hIYD: CCTE's human Iodotyrosine Deiodinase (xIYD) Inhibition Assay, Great Lakes Toxicology and Ecology Division (GLTED) Lab (AID 2284317; active means hit-call score of the fitted dose curve at least 0.9, where 1 is the maximum;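 further: cell-free human IYD enzyme made in baculovirus insect cells; iodide freed from monoiodotyrosine measured by cerium arsenite color change at 420 nm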). In outline: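 In the IYD assay, iodide released from MIT by insect-cell-expressed human enzyme was quantified after 3 h via Sandell-Kolthoff rate at 420 nm, with plate-wise normalization to MNT and solvent controls.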

The nature of test [3]: TAMU_PeakParms_SingleDonor1434_Asystole: Texas A&M University (TAMU) 1.5-hr Human Induced Pluripotent Stem Cell (iPSC)-derived Cardiomyocytes Calcium (Ca+2) Flux Assay for Cardiotoxicity: Asystole (quiescence of beating) (AID 2284328; active means hit-call score of the fitted dose curve at least 0.9, where 1 is the maximum). A digest of the protocol: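 Donor 1434 iPSC-cardiomyocytes exposed 90 min at 37C, 5% CO2, to 0.2, 1, 10 and 100 uM in 0.5% DMSO. Ca2+ dye fluorescence gave average peak frequency; POD is EC95, a 95% beat-rate drop versus controls.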

Test [4] is described as follows: VALA_TUBHUV_Agonist_CellCount: Viability Assessment in the VALA Sciences human Umbilical Vein Endothelial Tubule Formation (TUBHUV) Agonism Assay (AID 2284309; active means hit-call score of the fitted dose curve at least 0.9, where 1 is the maximum). In outline: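 Viability endpoint by fluorescent imaging of fixed nuclear/CD31-stained HUVEC–HDF co-cultures. Readout is cell count, fitted upward against 0.1% DMSO. Compound exposure was 72 h in 10 ng/ml VEGF, after 3-day co-culture priming.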

The nature of test [5]: VALA_TUBHUV_Antagonist_CellCount: Viability Assessment in the VALA Sciences human Umbilical Vein Endothelial Tubule Formation (TUBHUV) Antagonism Assay (AID 2284310; active means hit-call score of the fitted dose curve at least 0.9, where 1 is the maximum). In outline: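 Read-out is imaged cell count after nuclear and CD31 staining, fitted against 0.1% DMSO vehicle. Compounds were added for 3 days, in 10 ng/ml VEGF assay medium, to HUVEC–HDF co-cultures pre-grown 3 days.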

Test [6] can be described thus: VALA_TUBIPS_Antagonist_TubuleLength: VALA Sciences human iPS-derived Endothelial Tubule Formation (TUBIPS) Antagonist Assay (AID 2284313; active means hit-call score of the fitted dose curve at least 0.9, where 1 is the maximum). A digest of the protocol:
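Tubule length was quantified by high-content imaging of CD31- and nuclear-stained cells, with 0.1% DMSO as neutral and 100 uM suramin as inhibition control. Compounds were applied for 3 days, in 10 ng/ml VEGF, to cultures pre-grown 3 days.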

Test [7] is described as follows: VALA_MIGHUV2_CellCount: Viability Assessment in the VALA Sciences human Umbilical Vein Endothelial Cell Migration (MIGHUV) Assay, Area of Scratch Wound after Recovery (AID 2284314; active means hit-call score of the fitted dose curve at least 0.9, where 1 is the maximum). A digest of the protocol: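 Viability read-out: Hoechst-stained nuclei counted by fluorescence imaging after a 24 h recovery period in fixed, scratched HUVEC plates. Compound was dosed within 30 min of scratching at six concentrations (triplicate); DMSO at 0.1 % served as baseline.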

Test [8] is described as follows: IUF_NPC2b_neuronal_migration_120hr: Leibniz Research Institute for Environmental Medicine (IUF) 120-hour Neural Progenitor Cell Migration Assay for Neuron Migration (NPC2b) (AID 2284300). In outline:
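hNPC spheres, PDL/laminin, DMEM:F12 3:1 + 1% N2, 37C/5% CO2; 7 concentrations + solvent control (DMSO ≤0.1%), 5 d exposure, half-feed day 3. Fix 120 h, TUBB3 ICC, HCI: mean neuron migration distance ÷ glia distance.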

Test [9] is described as follows: IUF_NPC3_neuronal_differentiation_120hr: Leibniz Research Institute for Environmental Medicine (IUF) 120-hour Neuronal Differentiation Assay (NPC3) (AID 2284301). A digest of the protocol: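 hNPC spheres, PDL/laminin, DMEM/F12 3:1 + 1% N2, 37C, 5% CO2; 7 concentrations + solvent control, 5 d exposure, half-change day 3. Fix 120 h; TUBB3/Hoechst ICC, CNN neuron calling; % neurons vs nuclei, DMSO-normalized.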

Test [10] can be described thus: IUF_NPC4_neurite_length_120hr: Leibniz Research Institute for Environmental Medicine (IUF) 120-hour Neuronal Morphology Assay for Neurite Length (NPC4) (AID 2284302). In outline:
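hNPC spheres (0.3 mm, fetal brain GW 16-19) on PDL/laminin, DMEM:F12 3:1 + 1% N2, 37C 5% CO2; 7 concs + solvent control, day 0-5, half medium change d3; fix 120 h, TUBB3 ICC, mean neurite length um vs DMSO.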

A short description of test [11]: IUF_NPC5_oligodendrocyte_differentiation_120hr: Leibniz Research Institute for Environmental Medicine (IUF) 120-hour Oligodendrocyte Differentiation Assay (NPC5) (AID 2284304; active means hit-call score of the fitted dose curve at least 0.9, where 1 is the maximum;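 further: primary human fetal neural progenitor spheres plated to migrate and differentiate; share of O4-positive cells among Hoechst nuclei found by CNN image analysis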). A digest of the protocol:
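hNPC spheres, fetal cortex GW 16-19; PDL/laminin, DMEM:F12 3:1 + 1% N2, 37C/5% CO2; 7 concentrations + solvent control, 5 d exposure, half-change day 3. Readout: %O4+ of Hoechst+ nuclei in migration area, CNN classification; DMSO baseline.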

A short description of test [12]: IUF_NPC4_neurite_area_120hr: Leibniz Research Institute for Environmental Medicine (IUF) 120-hour Neuronal Morphology Assay for Neurite Area (NPC4) (AID 2284305; active means hit-call score of the fitted dose curve at least 0.9, where 1 is the maximum). In outline:
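hNPC spheres on PDL/laminin, N2 medium, 37C/5% CO2; dosed day 0, half-medium refresh day 3; fixed 120 h; TUBB3/Hoechst ICC, high-content imaging; neurite area = mean pixels per neuron (nuclei excluded); DMSO baseline, max 0.1%.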

The nature of test [13]: IUF_NPC2-5_cytotoxicity_72hr: Cytotoxicity Assessment at 72 hours in the Leibniz Research Institute for Environmental Medicine (IUF) Neural Progenitor Cell Migration and Differentiation Assay for Cytotoxicity (NPC2-5) (AID 2284306; active means hit-call score of the fitted dose curve at least 0.9, where 1 is the maximum;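 further: LDH release into supernatant measured by resorufin fluorescence marking membrane damage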). In outline: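 hNPC spheres (0.3 mm), PDL/laminin, DMEM/F12 3:1 + 1% N2; cpd from d0, 7 concs + SC, DMSO max 0.1%; half-medium refresh d3. Readout: supernatant LDH via resorufin fluorescence (RFU), 72 h; gain-of-signal fit.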

A short description of test [14]: IUF_NPC2-5_cytotoxicity_120hr: Cytotoxicity Assessment at 120 hours in the Leibniz Research Institute for Environmental Medicine (IUF) Neural Progenitor Cell Migration and Differentiation Assay (NPC2-5) (AID 2284307; active means hit-call score of the fitted dose curve at least 0.9, where 1 is the maximum;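 further: LDH released into supernatant as membrane damage marker via resorufin fluorescence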). A digest of the protocol: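 hNPC spheres on PDL/laminin, N2 medium, 37C; 7 concs + solvent control, DMSO ≤0.1%; 5-day exposure, half medium changed day 3. LDH in supernatant at 120 h, resazurin→resorufin fluorescence, gain-of-signal.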

Test [15] in a line: IUF_NPC2-5_cell_number_120hr: Cell Number Assessment at 120 hours in the Leibniz Research Institute for Environmental Medicine (IUF) Neural Progenitor Cell Migration and Differentiation Assay (NPC2-5) (AID 2284308).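 Further: count of Hoechst-stained nuclei in migration zone around plated human neural progenitor spheres.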 In outline: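 Hoechst-stained nuclei within the migration area were counted by automated high content imaging after 120 h. Single hNPC spheres differentiated on poly-D-lysine/laminin in DMEM/F12 (3:1) with 1% N2, compound present throughout, DMSO ≤0.1%.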

Test [16] is described as follows: IUF_NPC2-5_viability_120hr: Viability Assessment at 120 hours in the Leibniz Research Institute for Environmental Medicine (IUF) Neural Progenitor Cell Migration and Differentiation Assay (NPC2-5) (AID 2284312). A digest of the protocol: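 Human fetal neural progenitor spheres (0.3 mm) plated on poly-D-lysine/laminin in N2 differentiation medium, exposed 120 h with half-medium refresh at day 3. Viability by alamar blue resazurin fluorescence; 7 concentrations, DMSO max 0.1%.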

Records with an inconclusive call do not appear. Activity calls are given as the source filed them. How the source made its calls, unless noted: active means hit-call score of the fitted dose curve at least 0.9, where 1 is the maximum; inactive means score below 0.9.

As a reminder, the AC50 is the midpoint of the concentration-response curve, whichever way the signal moves. With `O=C(O)Cc1cc(I)c(Oc2ccc(O)c(I)c2)c(I)c1`, the results for the half-maximal activity concentration (AC50) in test [1] and in test [2] were 28.2 µM (active) and 14.3 µM (active), respectively.

In the case of `O=c1[nH]sc2ccccc12`, the AC50 was 81.2 µM (active) in test [1] and 82.8 µM (active) in test [2].

As to `CN(C)c1ccc(C(=C2C=CC(=[N+](C)C)C=C2)c2ccc(N(C)C)cc2)cc1`, the result in the test on IYD (gene 389434) was inactive. For the same compound, the results for the AC50 in [1], in [2] and in test [3] were 12.6 µM (active), 4.78 µM (active) and 0.589 µM (active), respectively.

Consider `O=C(Nc1ccc(Cl)cc1)Nc1ccc(Cl)c(Cl)c1`, for which the compound was called inactive in test [4], in test [5], in [6] and in test [7].

As for `Clc1cc(Cl)c2c(c1)N=C1CCCCCN1C2`, in the test on IYD (gene 389434), the compound was called inactive.

In the case of `CN1C(=O)N(c2ccccc2Br)Cc2cnc(Nc3ccc4c(c3)OCC(CO)O4)nc21` (stereo unspecified), the compound was called inactive in [1] and in test [2].

For `CC/C(=C(/CC)c1ccc(O)cc1)c1ccc(O)cc1`, in test [3], the outcome was inactive.

Regarding `CC(C)(c1cc(Br)c(O)c(Br)c1)c1cc(Br)c(O)c(Br)c1`, the AC50 was 5.12 µM (active) in test [8]; 5.06 µM (active) in test [9]; 3.33 µM (active) in [10]; 0.628 µM (active) in test [11]; 5.13 µM (active) in test [12]; 4.45 µM (active) in [13]. Also, the AC50 in [14] is 3.04 µM (active); in test [15], 2.79 µM (active); in [16], 2.94 µM (active); with IYD (gene 389434), 66.2 µM (active). In addition, the result in [3] was inactive.

Regarding `COc1cc(C(=O)NC2CCN(C)CC2)ccc1Nc1ncc2c(n1)N(C1CCCC1)CC(F)(F)C(=O)N2C`, the compound was classed as inactive in test [1] and in test [2].

In the case of `NCc1cccc(C2CCN(C(=O)c3ccc(C#Cc4ccccc4F)o3)CC2)c1`, the call in test [1] and in test [2] was inactive.

With `CN1C(=O)CC[C@H]1c1cccnc1`, the compound was called inactive in test [1] and in test [2].

Take `CCCOC(=O)c1cc(O)c(O)c(O)c1`: the result in test [3] was inactive.

Take `CCCCCCCCCCCO`: the call in test [1] and in [2] was inactive.
